The values that follow come from PubChem BioAssay.

The source made the active and inactive calls. Unless noted, no rule for the calls is given here.

The subject of test [1] is Wnt5a (protein binding on small-molecule microarray). The test is described as follows: Wnt5a binders on small-molecule microarray, primary screen, biophysical, 635/667 nm fluorescence (AID 1142).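 Also: fluorescence read at 667 nm with signal to noise per printed feature.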 The note with it: 635 nm fluorescence, higher = more signal.
Test [2] in a line: cell viability in Huh7 cells, primary screen, cytotoxicity control for HCV replication inhibitor project, CellTiter-Glo luminescence, basal, 48 h (AID 1143).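 Also: Huh7 hepatoma cells carrying a hepatitis C replication reporter with no stimulus; test concentration not given here.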 The note with it: Huh7 HCV replicon, higher = more signal, called active from +8 up or from −8 down. (In general: ATP-based viability assays read luminescence as a measure of living cells.)
Test [3] in a line: P. aeruginosa biofilm formation inhibitors, primary screen, PAO1 strain, BacTiter-Glo luminescence, LB-PBS (AID 1144). To be noted: 12 h, higher = more signal.
Test [4] can be described thus: CREB reporter modulators without forskolin, primary screen, cell-based, PC12, CRE-LacZ reporter, unstimulated (AID 1145). To be noted: no forskolin, luminescence, 4.5 h, higher = more signal, called active from +8 up or from −8 down.
A short description of test [5]: CREB reporter modulators under forskolin, primary screen, cell-based, PC12, CRE-LacZ reporter, forskolin-stimulated (AID 1146).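 Also: PC12 cells with 6xCRE LacZ reporter stimulated by forskolin 10 µM; beta-galactosidase reporter signal reflecting CREB driven transcription.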 The note with it: luminescence, 4.5 h, higher = more signal, called active from +8 up or from −8 down.
The target in test [6] is Streptavidin (Streptomyces avidinii) (UniProt P22629). Kind of test: streptavidin binders on small-molecule microarray, primary screen, artefact control for SMM compound annotation, biophysical, 635/667 nm fluorescence (AID 1147).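 Also: signal reflects streptavidin binding to arrayed compounds as a control protein.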 The note with it: streptavidin binding, higher = more signal.
Test [7] can be described thus: small-molecule binders of probe aInhba, primary screen, biochemical, small-molecule microarray, 635/667 nm fluorescence (AID 1148).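 Also: score merges 667nm spot fluorescence with signal-to-noise for antibody binding to printed compounds.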 The note with it: higher = more signal.
Test [8] deals with Torsin-1A (Homo sapiens) (UniProt O14656). The test is described as follows: torsin A binders from cell lysate, primary screen, small-molecule microarray, wild-type, 635/667 nm (AID 1149). To be noted: COS7 hTOR1A-WT lysate, 635 nm fluorescence, higher = more signal.
The target is the same in test [9]. The test is described as follows: small-molecule binders of mutant TOR1A in lysate, primary screen, cell lysate, small-molecule microarray, COS7 lysate, 635/667 nm fluorescence (AID 1150).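 Also: score pools 667 nm emission and signal to noise measuring lysate protein binding.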 To be noted: COS7 hTOR1A mutant lysate, 635 nm fluorescence, higher = more signal.
Test [10] relates to Sonic hedgehog protein (Shh). Kind of test: small-molecule binders of Shh protein, primary screen, biochemical, small-molecule microarray, 635/667 nm fluorescence (AID 1151).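 Also: Shh protein binding to compounds spotted on small-molecule microarray slides; score combines spot fluorescence intensity with signal-to-noise across triplicate slides.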 The note with it: small-molecule microarray binding, 635 nm fluorescence; higher = more signal.
Test [11] in a line: E. coli DRC41 culture turbidity changes, primary screen, E. coli filamentation inducer project, strain DRC41, OD650, 48 h (AID 1152).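 Also: E. coli MC1000 strain DRC41 lacking acrAB efflux pump and sulA.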 The note with it: E. coli DRC41 (acrAB sulA), higher = more signal, called active from +8 up or from −8 down.
Test [12] can be described thus: small-molecule binders of probe aLefty1, primary screen, biochemical, small-molecule microarray, 635/667 nm fluorescence (AID 1153).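 Also: score merges spot fluorescence with signal-to-noise ratio from the scanned slide images.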 To be noted: higher = more signal.
Test [13] can be described thus: PSAC antagonists in infected red cells, primary screen, cell-based, P. falciparum Indochina, OD700, 1 h (AID 1154). The note with it: P. falciparum Indochina infected RBC osmotic lysis, higher = more signal, called active from +8 up or from −8 down.
The nature of test [14]: PSAC antagonists in infected red cells, primary screen, cell-based, P. falciparum Indochina, OD700, 2 h (AID 1155).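 Also: lysis reports solute entry through the parasite surface anion channel PSAC; channel blockers reduce lysis of infected cells.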 To be noted: P. falciparum Indochina infected erythrocytes, osmotic lysis OD700; higher = more signal, called active from +8 up or from −8 down.
Test [15] in a line: osmotic lysis modulators in infected erythrocytes, primary screen, PSAC antagonist project, cell-based, P. falciparum Indochina, OD700, 3 h (AID 1156). The note with it: higher = more signal, called active from +8 up or from −8 down.
The nature of test [16]: PSAC antagonists in infected red cells, primary screen, cell-based, P. falciparum Indochina, OD700, 18 h (AID 1157). The note with it: P. falciparum Indochina infected erythrocytes, osmotic lysis OD700, 18 h; higher = more signal, called active from +8 up or from −8 down.
Test [17] is described as follows: modulators of S6 phosphorylation in cells, primary screen, cell-based, A549, cytoblot, luminescence, serum-stimulated (AID 1158).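 Also: serum-stimulated A549 lung adenocarcinoma cells; signal is phosphorylated S6 detected by cytoblot immunostaining with HRP secondary.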 To be noted: A549 phospho-S6 cytoblot, 5 h, higher = more signal.
The target of test [18] is NADPH oxidase 2 (Homo sapiens) (UniProt P04839). Kind of test: NOX2-dependent H2O2 signal modulators, primary screen, NOX inhibitor project, cell-based, HEK293-NOX2, PMA-stimulated, Amplex Red fluorescence (AID 1159). Also: test concentration not given here. To be noted: 45 min, higher = more signal, called active from +8 up or from −8 down.
Test [19] deals with NADPH oxidase 4 (Homo sapiens) (UniProt Q9NPH5). Kind of test: NOX4-dependent H2O2 signal modulators, primary screen, NOX inhibitor project, cell-based, HEK293-NOX4, tetracycline-induced, Amplex Red fluorescence (AID 1160). To be noted: 45 min, higher = more signal, called active from +8 up or from −8 down.
Test [20] has as its target NADPH oxidase 5 (Homo sapiens) (UniProt Q96PH1). The test is described as follows: NOX5-dependent H2O2 signal modulators, primary screen, NOX inhibitor project, cell-based, HEK293-NOX5, Amplex Red fluorescence (AID 1161). To be noted: HEK293-NOX5, ionomycin, 45 min, higher = more signal.

Chain of NADPH oxidase 2 (Homo sapiens) (P04839 whole entry, looked up): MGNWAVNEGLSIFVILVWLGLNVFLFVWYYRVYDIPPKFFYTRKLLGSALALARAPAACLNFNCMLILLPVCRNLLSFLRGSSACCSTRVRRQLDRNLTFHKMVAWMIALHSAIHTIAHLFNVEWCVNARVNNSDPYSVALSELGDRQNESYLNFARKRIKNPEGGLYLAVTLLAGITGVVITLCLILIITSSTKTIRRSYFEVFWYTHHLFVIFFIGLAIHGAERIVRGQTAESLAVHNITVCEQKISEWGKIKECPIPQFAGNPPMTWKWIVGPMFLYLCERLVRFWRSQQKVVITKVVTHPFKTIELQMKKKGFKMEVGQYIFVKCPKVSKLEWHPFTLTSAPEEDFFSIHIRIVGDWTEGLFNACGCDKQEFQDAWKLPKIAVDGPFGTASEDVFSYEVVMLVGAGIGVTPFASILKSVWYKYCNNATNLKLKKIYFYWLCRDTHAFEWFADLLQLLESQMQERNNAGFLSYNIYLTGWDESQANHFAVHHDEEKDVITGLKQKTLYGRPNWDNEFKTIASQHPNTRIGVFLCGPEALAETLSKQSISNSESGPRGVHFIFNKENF
Chain of NADPH oxidase 5 (Homo sapiens) (Q96PH1 whole entry, looked up): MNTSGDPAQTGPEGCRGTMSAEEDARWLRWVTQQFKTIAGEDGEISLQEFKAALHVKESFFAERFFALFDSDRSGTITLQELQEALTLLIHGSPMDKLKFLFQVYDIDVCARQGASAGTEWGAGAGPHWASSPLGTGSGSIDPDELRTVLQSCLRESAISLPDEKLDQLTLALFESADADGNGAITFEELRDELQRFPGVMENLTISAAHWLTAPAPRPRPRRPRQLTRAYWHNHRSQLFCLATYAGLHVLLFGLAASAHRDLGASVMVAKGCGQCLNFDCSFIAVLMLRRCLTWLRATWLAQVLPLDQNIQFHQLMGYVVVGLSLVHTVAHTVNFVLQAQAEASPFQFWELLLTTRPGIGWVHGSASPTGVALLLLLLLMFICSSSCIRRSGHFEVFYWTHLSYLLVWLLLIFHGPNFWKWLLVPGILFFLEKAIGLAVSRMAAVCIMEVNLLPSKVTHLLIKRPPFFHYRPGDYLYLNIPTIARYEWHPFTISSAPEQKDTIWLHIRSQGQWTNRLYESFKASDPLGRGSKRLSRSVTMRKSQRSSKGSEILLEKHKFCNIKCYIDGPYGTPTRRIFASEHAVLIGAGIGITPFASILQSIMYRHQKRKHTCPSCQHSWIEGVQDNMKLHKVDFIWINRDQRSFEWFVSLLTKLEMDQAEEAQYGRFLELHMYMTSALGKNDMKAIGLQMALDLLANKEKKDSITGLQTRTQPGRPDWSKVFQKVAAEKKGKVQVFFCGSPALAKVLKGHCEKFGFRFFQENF
Chain of NADPH oxidase 4 (Homo sapiens) (Q9NPH5 whole entry, looked up): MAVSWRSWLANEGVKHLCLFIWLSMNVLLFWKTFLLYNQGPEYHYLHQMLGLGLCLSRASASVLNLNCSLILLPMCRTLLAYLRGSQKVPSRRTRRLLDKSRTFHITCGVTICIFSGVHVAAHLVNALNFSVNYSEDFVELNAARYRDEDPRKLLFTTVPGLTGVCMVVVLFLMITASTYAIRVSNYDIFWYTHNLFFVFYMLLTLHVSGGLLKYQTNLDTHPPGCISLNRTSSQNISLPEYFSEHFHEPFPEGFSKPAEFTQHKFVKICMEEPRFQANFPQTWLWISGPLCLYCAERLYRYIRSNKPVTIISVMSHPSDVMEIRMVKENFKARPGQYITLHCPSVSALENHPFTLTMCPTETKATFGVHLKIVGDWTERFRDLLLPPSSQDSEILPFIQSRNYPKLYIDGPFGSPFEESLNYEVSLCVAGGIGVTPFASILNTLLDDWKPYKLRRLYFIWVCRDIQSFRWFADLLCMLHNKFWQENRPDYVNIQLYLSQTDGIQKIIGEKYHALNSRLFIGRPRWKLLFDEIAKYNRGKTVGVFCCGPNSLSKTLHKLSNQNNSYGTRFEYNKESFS
Chain of Torsin-1A (Homo sapiens) (O14656 whole entry, looked up): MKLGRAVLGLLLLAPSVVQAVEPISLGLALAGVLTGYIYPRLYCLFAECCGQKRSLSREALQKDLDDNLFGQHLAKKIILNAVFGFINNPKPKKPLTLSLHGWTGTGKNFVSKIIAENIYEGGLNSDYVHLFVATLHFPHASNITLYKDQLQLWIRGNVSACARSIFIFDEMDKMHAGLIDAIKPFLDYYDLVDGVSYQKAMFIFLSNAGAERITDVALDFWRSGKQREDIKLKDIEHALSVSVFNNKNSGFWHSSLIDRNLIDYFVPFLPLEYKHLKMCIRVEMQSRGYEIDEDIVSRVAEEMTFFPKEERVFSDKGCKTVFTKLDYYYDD
Chain of Streptavidin (Streptomyces avidinii) (P22629 whole entry, looked up): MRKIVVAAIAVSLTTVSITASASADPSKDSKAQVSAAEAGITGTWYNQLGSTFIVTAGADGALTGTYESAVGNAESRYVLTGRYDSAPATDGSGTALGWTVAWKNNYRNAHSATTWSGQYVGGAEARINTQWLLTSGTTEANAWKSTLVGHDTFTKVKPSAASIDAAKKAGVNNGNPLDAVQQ

In the case of `COCCOC(=O)N1C(=O)[C@@]2(c3cc(C#CC4(O)CCCCCC4)ccc31)[C@H](c1ccc(O)cc1)N1[C@H](c3ccccc3)[C@H](c3ccccc3)OC(=O)[C@H]1[C@@H]2C(=O)NC[C@H](O)c1ccccc1`, the composite z-score was 0.677 in test [1]; 0.383 in test [6]; -0.125 in [7]; 0.116 in test [8]; 1.09 in test [9]; 1.21 in [10]. The same molecule had a composite z-score in test [12] of 0.405. Moreover, the z-score is -1.48 (inactive) in test [2]; -0.277 (inactive) in [3]; 0.712 (inactive) in test [4]; -0.61 (inactive) in test [5]; -0.686 (inactive) in test [11]; 1.14 (inactive) in test [13]. The z-score in test [14] is 0.487 (inactive); in [15] it was -1.17 (inactive); in test [16], 0.196 (inactive); in [17] it was 0.101; in test [18] it was 1.97 (inactive); in test [19], 0.895 (inactive). This molecule returned a z-score in test [20] of 1.2.

With `Cc1ccc(S[C@]2(C(=O)NCC(F)(F)F)CC(=O)N(Cc3ccccc3C(F)(F)F)[C@@H]2c2ccc(CO)cc2I)cc1`, the composite z-score in test [1] is -0.0722; in [6], -0.619; in test [7], -0.024; in test [8], -2.42; in [9] it was -1.67; in test [10], -0.402. Besides, the composite z-score in test [12] was -0.135. The z-score is -1.26 (inactive) in [2]; -0.235 (inactive) in test [3]; -0.671 (inactive) in [4]; 0.622 (inactive) in [5]; 0.637 (inactive) in test [11]; 3.79 (inactive) in [13]. Besides, the z-score was 0.853 (inactive) in [14]; 1.1 (inactive) in test [15]; 0.205 (inactive) in [16]; -0.142 in test [17]; 2.28 (inactive) in [18]; -1.06 (inactive) in test [19]. Besides, the z-score in [20] came out at 1.94.

Regarding `C=CCC(OC(C)=O)[C@@H]1[C@@H](N(Cc2cc3ccccc3o2)C(=O)c2ccc(C)cc2)c2cc(OCCCO)ccc2N1C(=O)Cc1ccc(OC)cc1` (stereo not given in full), the composite z-score in test [1] is 0.525; in [6], 1.57; in test [7] it was -0.0044; in [8], -0.28; in [9], 0.0194; in [10], 0.809. The same molecule returned a composite z-score in test [12] of 0.25. For the same molecule, the z-score in test [2] is -0.102 (inactive); in test [3], -0.491 (inactive); in [4], 0.558 (inactive); in test [5] it was -0.409 (inactive); in test [11] it was 1.72 (inactive); in test [13], 1.19 (inactive). Moreover, the z-score is 0.794 (inactive) in [14]; -0.528 (inactive) in test [15]; 0.211 (inactive) in [16]; -0.0745 in [17]; 0.391 (inactive) in test [18]; 0.652 (inactive) in [19]. In test [20], this molecule had a z-score of 1.72.

For `O=C1OCC=C[C@H]2OC34C=CCN(Cc5ccccc5)C(=O)[C@H]3N(CCCCCCO)C(=O)[C@@H]4[C@@H]12` (stereo not given in full), the composite z-score in [1] is -0.495; in [6] it was -0.447; in [7], -0.238; in [8], 1.6; in test [9], 1.29; in test [10], -0.289. Moreover, the composite z-score in [12] is -0.152. The z-score was -0.203 (inactive) in [2]; -0.955 (inactive) in test [3]; -1.18 (inactive) in [4]; -0.185 (inactive) in test [5]; 2.56 (inactive) in test [11]; 0.987 (inactive) in [13]. In addition, the z-score in [14] is -0.567 (inactive); in test [15], -0.368 (inactive); in test [16], -0.924 (inactive); in test [17], 1.02; in test [18], 1.22 (inactive); in [19], -0.272 (inactive). Further, the z-score in [20] was found to be 1.87.

As for `C=CC[C@]1(C(=O)NCCN2CCOCC2)N=C(c2ccc(OCCCO)cc2)O[C@H]1c1ccccc1CN=[N+]=[N-]`, the composite z-score in test [1] is 1.08; in test [6], -0.422; in test [7], -0.374; in [8] it was 1.39; in [9] it was 1.11; in [10], 0.284. In addition, the composite z-score in test [12] is -0.264. Moreover, the z-score in test [2] is -0.933 (inactive); in test [3], 0.81 (inactive); in [4], 2.01 (inactive); in test [5] it was -0.784 (inactive); in test [11], 1.33 (inactive); in test [13] it was 18.6 (active). In addition, the z-score in test [14] was 1.83 (inactive); in [15], 2.57 (inactive); in test [16] it was 0.79 (inactive); in [17] it was 0.202; in test [18], 2.07 (inactive); in [19], 1.16 (inactive). Besides, the z-score in [20] is -0.426.

As for `COc1ccc([Si](C)(C)[C@H]2[C@H](CCn3cc([C@H](O)c4ccccc4)nn3)O[C@@]3(C(=O)N(Cc4ccc(N5C(=O)c6cccc7cccc5c67)cc4)c4ccccc43)[C@@H]2C)cc1`, the composite z-score in test [1] is -0.21; in test [6], 0.618; in [7], -0.0791; in [8] it was -0.734; in [9] it was -0.35; in test [10], 0.232. Besides, the composite z-score in [12] is 0.0091. Also, the z-score in test [2] is -2.02 (inactive); in test [3] it was -1.05 (inactive); in test [4], 1.02 (inactive); in test [5], -0.715 (inactive); in [11], 0.0759 (inactive); in [13] it was 1.97 (inactive). The z-score in test [14] was 0.485 (inactive); in test [15], 0.0591 (inactive); in test [16], 0.646 (inactive); in [17], 0.243; in [18] it was 0.892 (inactive); in [19] it was 0.925 (inactive). Moreover, the z-score in test [20] is 2.01.

`COC(=O)c1ccc([C@H](NC(=O)c2ccco2)[C@]2(C)C[C@H]2C2CCCCC2)cc1`: the composite z-score in test [1] was 0.0108; in test [6] it was 0.689; in [7], 0.0659; in test [8], -2.21; in [9] it was -0.568; in [10] it was -1.21. In test [12], this molecule showed a composite z-score of 0.527. Further, the z-score in test [2] is -2.84 (inactive); in test [3], -0.635 (inactive); in [4] it was -0.368 (inactive); in test [5], 0.898 (inactive); in test [11], -2.39 (inactive); in test [13] it was 16.4 (active). The z-score is 2.52 (inactive) in test [14]; 1.33 (inactive) in test [15]; 1.3 (inactive) in [16]; -0.357 in test [17]; -0.803 (inactive) in test [18]; -2.56 (inactive) in [19]. In addition, in test [20], the z-score was determined as 0.289.

In the case of `C=CCOC(=O)[C@H]1[C@@H]2C(=O)O[C@@H](c3ccccc3)[C@@H](c3ccccc3)N2[C@@H](c2ccc(OCCOC(=O)[C@@H]3C[C@@H]4C(=O)N[C@@H](CCCCNC(C)=O)C(=O)N4[C@@H]3c3ccc(O)cc3)cc2)[C@]12C(=O)Nc1ccc(I)cc12`, the composite z-score is 0.804 in test [1]; -0.139 in test [6]; 0.225 in test [7]; 1.25 in test [8]; 1.15 in test [9]; 2.21 in [10]. For the same molecule, the composite z-score in test [12] turned out to be 0.471. Moreover, the z-score was -0.257 (inactive) in test [2]; 0.272 (inactive) in test [3]; 0.143 (inactive) in test [4]; 0.236 (inactive) in test [5]; -0.465 (inactive) in test [11]; 1.33 (inactive) in test [13]. In addition, the z-score in test [14] was 1.52 (inactive); in test [15] it was 3.07 (inactive); in [16], 0.964 (inactive); in [17], -0.621; in test [18] it was 1.08 (inactive); in test [19], 0.351 (inactive). This molecule returned a z-score in test [20] of 2.35.
